Source: PubChem BioAssay (NCI)
The panel holds about 83,000 compounds, 20% with a hit somewhere; the sample as a whole holds those more often.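 Note: values are percent growth. 100 is the growth of untreated cells, values between 100 and 0 indicate rising inhibition; between -100 and 0 indicates cell death.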 Active and inactive are the calls of the source. Rule for the calls: active = growth percent below 10; inactive = the rest.

Tests used:
Assay in all cases: NCI-60 one-dose screen, 48 h (100 = growth as untreated, 0 = no growth, -100 = all killed)
Details in all cases: 10 µM unless noted
[1] = test system: HCT-15 colon
[2] = test system: HT29 colon
[3] = test system: SNB-75 CNS
[4] = test system: SNB-19 CNS
[5] = test system: U251 CNS
[6] = test system: PC-3 prostate
[7] = test system: SK-MEL-5 melanoma
[8] = test system: UACC-62 melanoma
[9] = test system: SK-MEL-28 melanoma
[10] = test system: LOX IMVI melanoma

Row | SMILES | growth [1] | growth [2] | growth [3] | growth [4] | growth [5] | growth [6] | growth [7] | growth [8] | growth [9] | growth [10]
1 | CC(C)(C)c1cc(-c2nc3ccc(N4CCN(S(C)(=O)=O)CC4)cc3[nH]2)cc(C(C)(C)C)c1O | 69.2% (inactive) | 81% (inactive) | 73.8% (inactive) | 104% (inactive) | 90.2% (inactive) | 91.7% (inactive) | 95.7% (inactive) | 94.5% (inactive) | 94.3% (inactive) | 
2 | Cc1cccc2c1NC(=O)C2(c1ccc(O)cc1)c1ccc(O)cc1 | 49.3% (inactive) | 79.2% (inactive) | 23.1% (inactive) | 102% (inactive) | 90.1% (inactive) | 38.9% (inactive) | 96.5% (inactive) | 83.8% (inactive) | 106% (inactive) | 
3 | CC1(C)CCC(S(=O)(=O)c2ccc3c(c2)/C(=N\O)c2cc(S(=O)(=O)N4CCC(O)(c5cccc(C(F)(F)F)c5)CC4)ccc2-3)CC1 | 16.3% (inactive) | -80.1% (active) | -98.2% (active) | -81.9% (active) | -98.6% (active) | -71.5% (active) | -92.7% (active) | -84.9% (active) | -71.7% (active) | -86.1% (active)
4 | COc1ccc(C(=O)Nc2cccc(C3CC(=O)c4c(cc(OC)c(OC)c4OC)O3)c2)cc1 (configuration not stated) | 13.3% (inactive) | 6.28% (active) | -11.4% (active) | 18.3% (inactive) | 9.47% (active) | 20.4% (inactive) | 9.7% (active) | 25.5% (inactive) | 56.3% (inactive) | 26.1% (inactive)
5 | COc1ccc(-c2nc3c(c(-c4ccccc4)nn3-c3ccccc3)c(-c3ccc(N4CCN(C)CC4)cc3)c2C#N)cc1 | 56.2% (inactive) | 80.5% (inactive) | 106% (inactive) | 95.2% (inactive) | 77.4% (inactive) | 94.3% (inactive) | 97.8% (inactive) | 100% (inactive) | 97.5% (inactive) | 69.2% (inactive)
6 | COC(=O)c1n[nH]c2ccc3nc(-c4cn[nH]c4C(F)(F)F)c4c(c3c12)CCCC4 | 39% (inactive) | 25.7% (inactive) | 28.8% (inactive) | 68.7% (inactive) | 41.7% (inactive) | 64.4% (inactive) | 40.4% (inactive) | 21.6% (inactive) | 25.5% (inactive) | 21.7% (inactive)
7 | CCCCCCCCn1ccc2cc(NC(=O)CN3CCN(c4nc(C)cc(Cl)n4)CC3)ccc21 | 77.1% (inactive) | 65.3% (inactive) | 87% (inactive) | 102% (inactive) | 92.8% (inactive) | 75.6% (inactive) | 91.1% (inactive) | 76.4% (inactive) | 98% (inactive) | 
8 | COc1cc(CNC(=O)CCCC/C=C/C(C)C)ccc1OCc1nnc(Nc2ccc([N+](=O)[O-])cc2)o1 | 81.2% (inactive) | 71.7% (inactive) | 48.7% (inactive) | 54% (inactive) | 48.6% (inactive) | 37.6% (inactive) | 46.3% (inactive) | 39.6% (inactive) | 74.3% (inactive) | 
9 | O=C(N/N=C/c1ccc(F)cc1)c1ccc(C(F)(F)F)nc1Nc1cccc(C(F)(F)F)c1 | 0.43% (active) | 1.2% (active) | 0.243% (active) | 18.4% (inactive) | -41% (active) | -1.21% (active) | -30.6% (active) | -6.64% (active) | 12.7% (inactive) | 
10 | CC(C)(C)n1cc(-c2ccnc(NCCCNS(=O)(=O)c3ccc(F)cc3)c2)c(-c2cccc(F)c2)n1 | 5.18% (active) | 6.93% (active) | 85% (inactive) | 72.7% (inactive) | 45.5% (inactive) | 46.1% (inactive) | 33.7% (inactive) | 72.7% (inactive) | 82.4% (inactive) | 
11 | Cn1cc(-c2csc(-c3ccc(Cl)cc3)n2)c2cccnc21 | -31.9% [100 µM] (active) | -70.3% [100 µM] (active) | -82.5% [100 µM] (active) | -41.8% [100 µM] (active) | 4.92% [100 µM] (active) | -16.7% [100 µM] (active) | -86.9% [100 µM] (active) | -38.5% [100 µM] (active) | -63.9% [100 µM] (active) | 1.66% [100 µM] (active)
12 | COc1ccc2cc(-c3ccc(NC(C)=O)c(=O)o3)ccc2c1 | 100% (inactive) | 87.9% (inactive) | 97.4% (inactive) | 94.1% (inactive) | 96% (inactive) | 89.1% (inactive) | 102% (inactive) | 94.8% (inactive) | 104% (inactive) | 104% (inactive)
13 | NC(=O)c1c(NC(=O)c2ccccc2)sc2c1CCC(=O)C2 | 12.4% (inactive) | 9.53% (active) | -3.05% (active) | 18.6% (inactive) | 17.6% (inactive) | 10.1% (inactive) | -57.6% (active) | 10.7% (inactive) | 34.9% (inactive) | 
14 | C=C1C(=O)O[C@H]2[C@H]1CC/C(COC(=O)NCc1cc[nH]c1)=C\CC[C@@]1(C)O[C@@H]21 | 24.6% (inactive) | 42.6% (inactive) | 70.4% (inactive) | 83.2% (inactive) | 68.2% (inactive) | 51.7% (inactive) | 91.2% (inactive) | 39.6% (inactive) | 54.6% (inactive) | 
15 | CCOC(=O)c1[nH]c(=O)c2c(C)nc(-c3ccccc3)cc2c1O | 100% (inactive) | 113% (inactive) | 118% (inactive) | 104% (inactive) | 117% (inactive) | 72.1% (inactive) | 96.7% (inactive) | 109% (inactive) | 105% (inactive) | 
16 | CCCCCOc1ccc(C(=O)/C(Br)=C/C(=O)O)cc1 | 89.1% (inactive) | 105% (inactive) | 73.8% (inactive) | 98.8% (inactive) | 86.7% (inactive) | 99.6% (inactive) | 104% (inactive) | 90.9% (inactive) | 87.4% (inactive) | 
17 | CCN1CCN(Cc2cn(CC(=O)Nc3ccc4c(ccn4Cc4ccccc4)c3)nn2)CC1 | 109% (inactive) | 102% (inactive) | 86.8% (inactive) | 98.4% (inactive) | 96.6% (inactive) | 96.4% (inactive) | 99.9% (inactive) | 95% (inactive) | 105% (inactive) | 103% (inactive)
18 | O=C(Nc1nc2ccc(F)cc2s1)c1cccnc1Nc1ccc(Cl)cc1 | 29% (inactive) | 30.1% (inactive) | 62.2% (inactive) | 26.4% (inactive) | 21.6% (inactive) | 14% (inactive) | 5.56% (active) | 28.4% (inactive) | 61.9% (inactive) | 48.3% (inactive)
19 | N#Cc1cccc(NC(=O)c2oc3ccccc3c2-c2cnn(-c3ccccc3)c2)c1 | 74.1% [50 µM] (inactive) | 85.5% [50 µM] (inactive) | 86.3% [50 µM] (inactive) | 84.2% [50 µM] (inactive) | 85.3% [50 µM] (inactive) | -9.05% [50 µM] (active) | 67.7% [50 µM] (inactive) | 75% [50 µM] (inactive) | 91.9% [50 µM] (inactive) | 
20 | COc1cc(CNS(=O)(=O)c2ccc(C)cc2)ccc1OCc1cn(-c2ccc(Br)cc2)nn1 | 103% (inactive) | 105% (inactive) | 87% (inactive) | 104% (inactive) | 101% (inactive) | 92.2% (inactive) | 97.8% (inactive) | 94.3% (inactive) | 99.7% (inactive) | 
21 | Cn1c(=O)c2c(nc(NC3=NS(=O)(=O)c4ccccc43)n2CC(=O)N2CCc3ccccc32)n(C)c1=O | 101% (inactive) | 101% (inactive) | 94.9% (inactive) | 101% (inactive) | 101% (inactive) | 104% (inactive) | 101% (inactive) | 97.6% (inactive) | 105% (inactive) | 91.2% (inactive)
22 | C=C1C(=O)O[C@H]2[C@H]1CC/C(COC(=O)CCSCCC(=O)OC/C1=C/CC[C@@]3(C)O[C@H]3[C@H]3OC(=O)C(=C)[C@@H]3CC1)=C\CC[C@@]1(C)O[C@@H]21 | -6.34% (active) | -9.93% (active) | 48.6% (inactive) | 55% (inactive) | 6.76% (active) | -14.5% (active) | 54.3% (inactive) | -67% (active) | -35.6% (active) | 
23 | C=CCc1c(O)c(C(=O)/C=C/c2ccc(Cl)cc2)c(OC)c2ccoc12 | 41.3% (inactive) | 36.6% (inactive) | 80.1% (inactive) | 63.2% (inactive) | 37.7% (inactive) | 30.9% (inactive) | 52.6% (inactive) | 48.1% (inactive) | 63.5% (inactive) | 34.8% (inactive)
24 | CC(=O)N(N=Nc1ccccc1)c1cccc2ccccc12 | 17.1% (inactive) | 35.2% (inactive) | 129% (inactive) | 106% (inactive) | 81.7% (inactive) | 68.1% (inactive) | 84.3% (inactive) | 75.3% (inactive) | 100% (inactive) | 76.5% (inactive)
